Screens (PubChem BioAssay)
miR-122 inh = miR-122 sensor activation; Huh7 psiCHECK-miR122 Renilla luciferase sensor, 48 h; activation, % at 12.5 µM; actives 0.14% (n = 340,000);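 active = mean activation of 30% or more, with every replicate also reaching 30%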;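 note: 0% = median of neutral control wells and 100% = median of positive control wells; higher luciferase signal means stronger suppression of miR-122 activity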
Active calls of the source: *. The entries come from a sample that favours hits as a whole.

SMILES	miR-122 inh
Cc1ccc(NC(=O)c2nc(C)n(-c3ccc([N+](=O)[O-])cc3)n2)cc1	43*
C[C@@H]1CN([C@H](C)CO)C(=O)c2cc(-c3cccc(F)c3)cnc2O[C@H]1CN(C)C(=O)c1ccccn1	4
C[C@H]1CN([C@@H](C)CO)C(=O)c2cc(-c3ccc(C#N)cc3)cnc2O[C@H]1CN(C)C(=O)Nc1ccc(C(F)(F)F)cc1	37*
C[C@@H]1CCCCO[C@@H](CN(C)CC2CCCCC2)[C@H](C)CN([C@@H](C)CO)C(=O)c2cc(NC(=O)Nc3cccc4ccccc34)ccc2O1	31*
CN1C(=O)c2cc(NC(=O)c3cccc(F)c3)ccc2OC[C@@H]2O[C@H](CC(=O)Nc3ccccc3)CC[C@H]21	55*
CCC(=O)Nc1ccc2c(c1)OC[C@H](C)NC[C@H](C)[C@H](OC)CN(C)C2=O	-1
CCCC#Cc1ccc2c(c1)O[C@H](CN(C)C(=O)NCCC)[C@H](C)CN([C@@H](C)CO)S2(=O)=O	-10
C[C@H](CO)N1C[C@H](C)[C@H](CN(C)CC2CCOCC2)Oc2ncc(C#Cc3cccc(F)c3)cc2C1=O	-7
COc1ccccc1S(=O)(=O)N(C)C[C@H]1Oc2cc(/C=C/c3ccccc3)ccc2S(=O)(=O)N([C@H](C)CO)C[C@@H]1C	-52
C[C@H](O)C#Cc1ccc2c(c1)O[C@@H](CN(C)Cc1cccnc1)[C@@H](C)CN([C@H](C)CO)S2(=O)=O	3
C[C@H]1CN([C@@H](C)CO)C(=O)c2cc(C#CC(C)(C)O)cnc2O[C@H]1CN(C)C(=O)C1CC1	7
COc1ccc(CN2CCc3c([nH]c4ccccc34)C2)c(OC)c1C	42*
C[C@H]1CN([C@@H](C)CO)C(=O)c2cc(C#Cc3ccc(F)cc3)cnc2O[C@@H]1CN(C)C(=O)c1ccccc1F	0
C[C@@H]1CN([C@H](C)CO)C(=O)c2cc(C#Cc3ccc(F)cc3)cnc2O[C@H]1CN(C)CC1CCOCC1	-4
CC(=O)N(C)C[C@@H]1Oc2cc(C#CC3CCCCC3)ccc2S(=O)(=O)N([C@H](C)CO)C[C@@H]1C	1
CNC[C@@H]1Oc2cc(C#CC3CCCCC3)ccc2S(=O)(=O)N([C@@H](C)CO)C[C@@H]1C	51*
CNC[C@H]1Oc2cc(C#CC3CCCCC3)ccc2S(=O)(=O)N([C@H](C)CO)C[C@@H]1C	42*
C[C@@H]1CN([C@@H](C)CO)C(=O)c2cc(C3=CCCCC3)cnc2O[C@H]1CN(C)Cc1cccc(F)c1	1
C[C@@H]1CN([C@@H](C)CO)C(=O)c2cc(-c3ccc(F)cc3)cnc2O[C@@H]1CN(C)C(=O)c1ccccn1	8
COc1cccc(NC(=O)N(C)C[C@H]2Oc3ncc(C#Cc4ccccc4)cc3C(=O)N([C@@H](C)CO)C[C@H]2C)c1	5
C[C@@H]1CN([C@H](C)CO)C(=O)c2cc(Br)cnc2O[C@@H]1CN(C)Cc1cccc(F)c1	3
C[C@H]1CCCCO[C@@H](CN(C)CC2CCCCC2)[C@@H](C)CN([C@@H](C)CO)C(=O)c2cc(NC(=O)Nc3cccc4ccccc34)ccc2O1	33*
CC(C)C#Cc1ccc2c(c1)O[C@H](CN(C)C(=O)CN(C)C)[C@H](C)CN([C@@H](C)CO)S2(=O)=O	5
C[C@@H]1CN([C@@H](C)CO)C(=O)c2cc(C#Cc3cccnc3)cnc2O[C@H]1CN(C)S(C)(=O)=O	-7
C[C@@H]1CN([C@@H](C)CO)S(=O)(=O)c2ccc(C3=CCCCC3)cc2O[C@@H]1CN(C)C(=O)Nc1ccc2c(c1)OCO2	46*
SMILES	miR-122 inh
Cc1ccc(S(=O)(=O)N(C)C[C@@H]2Oc3ncc(C#CCC(C)C)cc3C(=O)N([C@H](C)CO)C[C@@H]2C)cc1	-7
C[C@@H]1CN([C@H](C)CO)S(=O)(=O)c2ccc(C#Cc3ccccn3)cc2O[C@@H]1CN(C)Cc1cccc(F)c1	-32
Cc1ccccc1-c1cnc2c(c1)C(=O)N([C@H](C)CO)C[C@@H](C)[C@H](CN(C)C(=O)c1ccccc1)O2	4
C/C=C/c1ccc2c(c1)O[C@@H](CN(C)C(=O)Cc1ccccn1)[C@@H](C)CN([C@@H](C)CO)S2(=O)=O	0
COc1cccc(-c2ccc3c(c2)O[C@H](CN(C)Cc2cccnc2)[C@H](C)CN([C@H](C)CO)S3(=O)=O)c1	1
Cc1cc(C(C)(C)CC(C)(C)C)ccc1OCCOCC[N+](C)(C)Cc1ccccc1	58*
CC(C)C#Cc1ccc2c(c1)O[C@@H](CN(C)CC1CCCC1)[C@H](C)CN([C@@H](C)CO)S2(=O)=O	-7
COc1ccc(NC(=O)N(C)C[C@H]2Oc3ncc(C4=CCCC4)cc3C(=O)N([C@H](C)CO)C[C@H]2C)cc1	6
C[C@H](CO)N1C[C@H](C)[C@@H](CN(C)Cc2cncnc2)Oc2cc(-c3ccncc3)ccc2S1(=O)=O	-6
CC(C)C#Cc1ccc2c(c1)O[C@H](CN(C)C(=O)CN(C)C)[C@H](C)CN([C@H](C)CO)S2(=O)=O	10
Cc1ccc(-c2ccc3c(c2)O[C@H](CN(C)C(=O)CC2CC2)[C@H](C)CN([C@@H](C)CO)S3(=O)=O)cc1	53*
CCCC#Cc1ccc2c(c1)O[C@H](CN(C)C(=O)NCCC)[C@@H](C)CN([C@@H](C)CO)S2(=O)=O	-16
C[C@@H](O)C#Cc1ccc2c(c1)O[C@@H](CN(C)C(=O)c1ccncc1)[C@@H](C)CN([C@@H](C)CO)S2(=O)=O	2
C[C@@H]1CN([C@@H](C)CO)S(=O)(=O)c2ccc(-c3ccncc3)cc2O[C@H]1CN(C)Cc1ccccn1	1
C[C@H]1CN([C@@H](C)CO)S(=O)(=O)c2ccc(C#CC3CC3)cc2O[C@H]1CN(C)C(=O)C1CC1	-14
C[C@@H]1CN([C@@H](C)CO)C(=O)c2cc(C#CCc3ccccc3)cnc2O[C@H]1CN(C)Cc1ccccn1	8
CCOc1ccc(NS(=O)(=O)c2ccc(NC(=S)NC(=O)C(C)C)cc2)cc1	-115
C[C@H]1CN([C@@H](C)CO)C(=O)c2cc(C#CCC3CCCC3)cnc2O[C@@H]1CN(C)CC1CCOCC1	-9
C[C@@H]1CN([C@H](C)CO)C(=O)c2cc(Br)cnc2O[C@H]1CN(C)Cc1cccc(F)c1	5
CC1CCCC(NC(=O)COC(=O)c2ccccc2NC(=O)c2ccco2)C1C (configuration not stated)	-171
C[C@@H]1CN([C@H](C)CO)S(=O)(=O)c2ccc(-c3ccccc3)cc2O[C@H]1CN(C)Cc1cncnc1	-16
CCC(=O)Nc1ccc2c(c1)OC[C@H](C)N(C(=O)c1ccccc1F)C[C@H](C)[C@H](OC)CN(C)C2=O	-1
CCNC(=O)C[C@@H]1CC[C@@H]2[C@@H](COc3ccc(NC(=O)c4ccccc4)cc3C(=O)N2C)O1	42*
Cn1c(-c2ccc(N)cc2)nc2ccccc21	36*
CCC(=O)Nc1ccc2c(c1)OC[C@H](C)N(Cc1ccccc1F)C[C@@H](C)[C@@H](OC)CN(C)C2=O	-4
C[C@@H]1CN([C@H](C)CO)C(=O)c2cc(-c3ccc(C(=O)N(C)C)cc3)cnc2O[C@H]1CN(C)Cc1ccc(C(=O)O)cc1	0
COCC(=O)N(C)C[C@H]1Oc2cc(C#CC(C)C)ccc2S(=O)(=O)N([C@H](C)CO)C[C@H]1C	21
Cc1cc(C(=O)Nc2cccc3c2O[C@@H](CN(C)CC2CCCCC2)[C@@H](C)CN([C@H](C)CO)C3=O)n(C)n1	-97
C[C@H](CO)N1C[C@H](C)[C@@H](CN(C)C(=O)c2ccccc2F)Oc2ncc(C#Cc3ccc(F)cc3)cc2C1=O	-8
C[C@H]1CN([C@@H](C)CO)C(=O)c2cc(-c3ccc(F)cc3)cnc2O[C@@H]1CN(C)C(=O)c1cccnc1	10
